Common to all, as to assay: NCI-60 one-dose screen, 48 h (100 = growth as untreated, 0 = no growth, -100 = all killed)
Common to all, as to conditions: 10 µM unless noted

In test [1] the test system is NCI-H23 lung.
For test [2], the system named is NCI-H226 lung.
The test system of test [3] is NCI-H322M lung.
The subject of test [4] is HOP-62 NSCLC.
Test [5] relates to NCI-H460 lung.
Test [6] has as its system HOP-92 NSCLC.
Test [7] concerns NCI-H522 lung.
For test [8], the system named is A549/ATCC NSCLC.
Test [9] relates to 786-0 renal.
The test system of test [10] is COLO 205 colon.

Molecules are shown by their SMILES. Compounds without any hit were thinned out: in the full panel of roughly 83,000, 20% have a hit.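 Interpretation: 100, growth as untreated; towards 0, rising growth inhibition; 0, no net growth; 0 to -100, cell death. Compounds scoring below 10 were considered active.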 Unmarked numbers belong to inactive results. Calls of active or inactive are those of the source.

With `Cn1c(=O)c2c(nc(Cl)n2CCl)n(C)c1=O`, the growth in test [1] is 3.75% (active); in test [2], 120%; in [3] it was 103%; in test [4], 115%; in test [5] it was 111%; in test [6] it was 97.6%. In addition, the growth was 84.8% in test [7], 106% in [8], 90.4% in test [9] and 60.8% in test [10].
`Cn1cc(-c2csc(-c3ccccc3)n2)c2cccnc21`: the growth in test [1] is -54.3% [100 µM] (active); in test [2], -11.7% [100 µM] (active); in test [3] it was -23.6% [100 µM] (active); in test [4], -74.3% [100 µM] (active); in test [5], -56.2% [100 µM] (active); in test [6], -53% [100 µM] (active). Moreover, the growth is -24.3% [100 µM] (active) in test [7], -12.8% [100 µM] (active) in test [8], -77.4% [100 µM] (active) in [9] and -67.2% [100 µM] (active) in [10].
With `COc1ccc(C2=NN(C(=O)c3cc(OC)c(OC)c(OC)c3)C(c3ccc(Cl)cc3)C2)cc1OC` (stereo not given), the growth in [1] is -7.6% (active); in test [2] it was 58.3%; in test [3], 55.7%; in test [4], 44.1%; in test [5], 14.3%; in [6] it was 31.6%. Besides, the growth is 4.89% (active) in [7], 29.4% in test [8], 22.5% in test [9] and 12.3% in [10].
Consider `N#Cc1c(N)nn(C(=O)c2ccc(NC(=O)c3ccccn3)cc2)c1-c1ccc(Cl)cc1`, for which the growth in test [1] was 20%; in [2] it was 20.1%; in test [3], 22.2%; in test [4], -18.4% (active); in [5], 15.9%; in test [6], 7.04% (active). For the same molecule, the growth in test [7] was 36.3%; in test [8], 35.4%; in test [9], 9.76% (active); in [10] it was 1.15% (active).
As for `O=C(/C=C/c1ccco1)c1ccc(Nc2nc(Nc3ccc(F)cc3)nc(Nc3ccc(Cl)cc3)n2)cc1`, the growth in test [1] is 59.5%; in test [2], 86%; in test [3] it was 48.3%; in [4], 96.2%; in test [5], 61.7%; in [6], 44.2%. The growth is 76.8% in test [7], 38.3% in [8], 84.4% in [9] and 35.9% in test [10].
In the case of `COc1ccc2c(c1)O/C(=C/c1ccc(OCC(=O)c3ccccc3)cc1)C2=O`, the growth in test [1] is 98.1%; in [2], 104%; in [3], 97.2%; in [4], 93.6%; in [5], 118%; in test [6], 98.6%. The growth in [7] is 94.5%; in test [8], 93.2%; in [9], 101%; in test [10], 129%.
Regarding `NC(N)=NN=C(c1ccccc1)c1ccccc1`, the growth in test [1] is 17.8%; in [2] it was 51.4%; in [3], 45.5%; in [4], 28.6%; in test [5] it was 14.4%; in test [6], 60.7%. The growth in test [7] is 28.2%; in [8], 50.8%; in test [9], 26.2%; in test [10] it was -0.806% (active).
Take `COc1ccc2c(c1)[nH]c(=O)c1c3cccnc3cn21`: the growth in test [1] was 36.6%; in test [2] it was 66.3%; in test [3], 85.8%; in test [4], 38.4%; in test [5], 1.71% (active); in test [6], 73.5%. The growth is 12% in test [7], 13% in test [8], 25.7% in test [9] and -45.4% (active) in test [10].
As for `Cc1cccc(Cc2cnc(NC(=O)c3ccc4nnsc4c3)s2)c1`, the growth in [1] is 92.7%; in test [2], 102%; in test [3] it was 97.4%; in test [4] it was 79.8%; in test [5], 114%; in [6] it was 74.7%. For the same molecule, the growth in test [7] is 77%; in test [8] it was 96.2%; in [9], 96%; in test [10], 94.8%.
Regarding `Clc1cc(Cl)cc(Nc2ccc3cc(OCCCN4CCOCC4)ccc3n2)c1`, the growth is 37.6% in test [1]; 68.5% in test [2]; 59.4% in test [3]; 22% in [4]; 17.5% in test [5]; 27.5% in test [6]. The growth is -21.1% (active) in test [7], 35.6% in test [8], -36.6% (active) in [9] and -51.3% (active) in test [10].
With `O=C(O)C1CCC(=O)N1C(=O)OCc1ccccc1` (stereo not given), the growth was 93.7% in test [1]; 94.1% in [2]; 94% in [3]; 94.2% in test [4]; 106% in [5]; 98.7% in test [6]. The growth is 92.8% in test [7], 96.7% in [8], 93% in test [9] and 124% in [10].
With `COc1ccc2[nH]c(O)c(C(=Nc3ccc(N(C)C(=O)CN4CCN(C)CC4)cc3)c3ccccc3)c2c1`, the growth in test [1] was 21.2%; in [2], 29%; in test [3] it was 61.1%; in test [4], 23.5%; in test [5], 15.3%; in test [6], 12.7%. Besides, the growth in [7] was 67.2%; in [8] it was 24.2%; in [9] it was 42.4%; in test [10], -6.6% (active).
With `O=C(Nc1ccc(-n2cc(-c3ccncc3)c(-c3ccc(Cl)c(O)c3)n2)cc1)N1CCOCC1`, the growth in test [1] was 111%; in [2], 103%; in [3], 106%; in [4], 95.7%; in [5], 103%; in test [6] it was 90.6%. Further, the growth in [7] was 94%; in test [8], 111%; in test [9] it was 101%; in test [10] it was 97.4%.
